Source: the antibiotic and cytotoxicity screens of Wong et al. (2023)
Among all 39,000 compounds or so, about 3,300 (8.5%) were called active. The sample holds actives, similar compounds and a random draw of the others, so the mix is not that of the screen.

system: HepG2; assay: cytotoxicity call (relative viability < 0.9); settings: 10 µM

Row | SMILES | cytotoxicity call
1 | COc1ccc2c3c([nH]c2c1)[C@@H](CO)N(C[C@]13CN(CC2CCCCC2)C1)C(=O)Nc1cccc(c1)F | active
2 | C[C@H]1CN([C@@H](C)CO)C(=O)c2cccc(NC(=O)Nc3ccc(C(F)(F)F)cc3)c2O[C@H]1CN(C)S(=O)(=O)c1ccc(Cl)cc1 | active
3 | C[C@@H]1CN([C@@H](C)CO)C(=O)Cc2cc(NC(=O)Nc3ccc(F)cc3)ccc2O[C@H]1CN(C)Cc1ccc(Cl)c(Cl)c1 | active
4 | C[C@@H]1CN([C@H](C)CO)C(=O)Cc2cc(NS(=O)(=O)c3ccc(Cl)cc3)ccc2O[C@@H]1CN(C)Cc1ccc(C(F)(F)F)cc1 | inactive
5 | Cc1ccc(S[C@]2(C(=O)NCCCN(C)C)CC(=O)N(C3Cc4ccccc4C3)[C@@H]2c2ccc(CO)cc2I)cc1 | inactive
6 | C[C@H](CO)N1C[C@H](C)[C@H](CN(C)Cc2ccc(Oc3ccccc3)cc2)Oc2ccc(NC(=O)CCC(F)(F)F)cc2CC1=O | active
7 | COc1ccc(NC(C)=S)cc1C | inactive
8 | CN1C(=O)c2cc(NC(=O)c3cscn3)ccc2OC[C@H]2O[C@H](CC(=O)N3CCOCC3)CC[C@@H]21 | inactive
9 | C[C@@H]1CN([C@@H](C)CO)C(=O)c2cc(NS(=O)(=O)c3ccc(F)cc3)ccc2O[C@@H](C)CCCCO[C@@H]1CN(C)CC1CCCCC1 | inactive
10 | C[C@@H]1CN([C@H](C)CO)C(=O)c2cc(NC(=O)Nc3ccc(C(F)(F)F)cc3)ccc2O[C@H]1CN(C)Cc1ccc(C(F)(F)F)cc1 | active
11 | Cc1noc(C)c1S(=O)(=O)N(C)C[C@@H]1Oc2ccc(NC(=O)Cc3ccccc3)cc2CC(=O)N([C@@H](C)CO)C[C@@H]1C | inactive
12 | C[C@@H]1CN([C@@H](C)CO)C(=O)c2cccc(NC(=O)c3ccc(-c4nccs4)cc3)c2O[C@@H]1CN(C)Cc1ccc(C(F)(F)F)cc1 | active
13 | C[C@@H]1CCCCO[C@@H](CN(C)C(=O)Cc2ccccc2)[C@@H](C)CN([C@H](C)CO)C(=O)c2cc(NC(=O)Nc3ccc4c(c3)OCO4)ccc2O1 | inactive
14 | C[C@@H]1CN([C@@H](C)CO)C(=O)c2cc(NC(=O)Nc3cccc4ccccc34)ccc2O[C@@H](C)CCCCO[C@H]1CN(C)Cc1ccncc1 | inactive
15 | O=C(C[C@H]1C[C@H]2c3cc(NC(=O)C4CCOCC4)ccc3O[C@H]2[C@@H](CO)O1)NCCN1CCCCC1 | inactive
16 | COc1ccc(CN(C)C[C@H]2OCCCC[C@@H](C)Oc3ccc(NC(=O)Nc4ccc5c(c4)OCO5)cc3C(=O)N([C@H](C)CO)C[C@@H]2C)cc1 | inactive
17 | CCN1CCN(C(=O)CN2C(=O)c3ccccc3S2(=O)=O)CC1 | inactive
18 | C[C@H](CO)N1C[C@H](C)[C@@H](CN(C)C(=O)NC2CCCCC2)Oc2cc(-c3cccnc3)ccc2S1(=O)=O | inactive
19 | O=C(C[C@@H]1C[C@@H]2c3cc(NC(=O)C4CCOCC4)ccc3O[C@@H]2[C@@H](CO)O1)NCCN1CCCCC1 | inactive
20 | C[C@@H]1CN([C@@H](C)CO)S(=O)(=O)c2ccc(C#Cc3ccc(F)cc3)cc2O[C@@H]1CN(C)S(=O)(=O)c1ccc(F)cc1 | inactive
21 | C[C@H]1CN([C@@H](C)CO)C(=O)Cc2cc(NC(=O)Nc3ccc4c(c3)OCO4)ccc2O[C@H]1CN(C)Cc1ccc(C(F)(F)F)cc1 | active
22 | O=C(C[C@@H]1CC[C@H]2[C@@H](COC[C@@H](O)CN2S(=O)(=O)c2ccc(F)cc2)O1)N[C@@H]1CCN(Cc2ccccc2)C1 | inactive
23 | O=C(O)c1cn2cccc(O)c2n1 | inactive
24 | COCC(=O)Nc1ccc2c(c1)C(=O)N(C)[C@H]1CC[C@@H](CC(=O)N3CCc4ccccc4C3)O[C@H]1CO2 | inactive

Row | SMILES | cytotoxicity call
25 | C[C@@H]1CN([C@@H](C)CO)C(=O)c2cc(C#Cc3ccncc3)cnc2O[C@@H]1CN(C)S(=O)(=O)c1ccccc1F | inactive
26 | c1ccc2c(CSc3nc4ccccc4o3)cccc2c1 | inactive
27 | Cc1ccc(S(=O)(=O)N(C)C[C@H]2OCCCC[C@H](C)Oc3ccc(NC(=O)Nc4cccc5ccccc45)cc3C(=O)N([C@@H](C)CO)C[C@H]2C)cc1 | inactive
28 | C[C@H]1CCCCO[C@H](CN(C)S(=O)(=O)c2ccccc2)[C@@H](C)CN([C@@H](C)CO)C(=O)c2cc(NC(=O)Nc3ccccc3)ccc2O1 | inactive
29 | COc1ccc(CN(C)C[C@@H]2OCCCC[C@@H](C)Oc3ccc(NC(=O)Nc4ccc(F)cc4)cc3C(=O)N([C@@H](C)CO)C[C@@H]2C)cc1 | inactive
30 | C[C@H](CO)N1C[C@H](C)[C@@H](CN(C)C(=O)NC2CCCCC2)Oc2ccc(NC(=O)Nc3ccc(C(F)(F)F)cc3)cc2C1=O | inactive
31 | C[C@H]1CN([C@@H](C)CO)C(=O)c2cc(C#CCN(C)C)cnc2O[C@H]1CN(C)S(=O)(=O)c1ccccc1 | inactive
32 | C[C@H]1CN([C@@H](C)CO)C(=O)Cc2cc(NC(=O)C3CC3)ccc2O[C@H]1CN(C)S(=O)(=O)c1ccc(Cl)cc1 | active
33 | C[C@H]1CCCCO[C@H](CN(C)CC2CCCCC2)[C@@H](C)CN([C@@H](C)CO)C(=O)c2cc(NC(=O)C3CCCCC3)ccc2O1 | active
34 | COc1ccc(S(=O)(=O)N(C)C[C@H]2Oc3c(NC(=O)Nc4c(C)noc4C)cccc3C(=O)N([C@H](C)CO)C[C@@H]2C)cc1 | inactive
35 | C[C@@H]1CCCCO[C@H](CN(C)S(=O)(=O)c2cccs2)[C@H](C)CN([C@@H](C)CO)C(=O)c2cc(NS(=O)(=O)c3ccc(Cl)cc3)ccc2O1 | active
36 | O=C(C[C@H]1CC[C@H](NC(=O)c2cccnc2)[C@@H](CO)O1)NCCN1CCCCC1 | inactive
37 | C[C@@H]1CN([C@H](C)CO)S(=O)(=O)c2ccc(C#Cc3cccnc3)cc2O[C@H]1CN(C)CC1CCCC1 | inactive
38 | C[C@H]1CN([C@@H](C)CO)C(=O)c2cc(NC(=O)CCCCCC(=O)Nc3ccccc3N)ccc2O[C@H]1CN(C)Cc1ccc(-c2ccccc2)cc1 | inactive
39 | Cc1noc(C)c1NC(=O)Nc1ccc2c(c1)C(=O)N([C@H](C)CO)C[C@H](C)[C@H](CN(C)C(=O)C1CCCCC1)OCCCC[C@@H](C)O2 | inactive
40 | C[C@H]1CN([C@@H](C)CO)C(=O)Cc2cc(NS(C)(=O)=O)ccc2O[C@@H]1CN(C)S(=O)(=O)c1cccs1 | inactive
41 | CN(C)CCCCCCNC(=O)[C@@H]1C[C@@H]2C(=O)N[C@@H](CCCC[N+](C)(C)C)C(=O)N2[C@@H]1c1cccc(OCCO)c1 | inactive
42 | COc1ccc(S(=O)(=O)N(C)C[C@@H]2OCCCC[C@@H](C)Oc3ccc(NC(=O)CCC(F)(F)F)cc3C(=O)N([C@@H](C)CO)C[C@@H]2C)cc1 | inactive
43 | O=C(O)c1nn(Cc2ccccc2)nc1C(=O)O | active
44 | Cc1cc(=O)nc2[nH][nH]c(=S)n12 | inactive
45 | C[C@H]1CN([C@@H](C)CO)C(=O)c2cccc(NS(=O)(=O)c3cccs3)c2O[C@H]1CN(C)S(=O)(=O)c1cn(C)cn1 | inactive
46 | O=C(C[C@H]1CC[C@@H]2[C@H](COC[C@@H](O)CN2C(=O)Nc2ccc(Cl)c(Cl)c2)O1)NCc1ccc(Cl)c(Cl)c1 | inactive
47 | Brc1ccc(CSc2c[nH]c3ccccc23)cc1 | active
48 | C[C@H](CO)N1C[C@H](C)[C@H](CN(C)Cc2ccc(Cl)c(Cl)c2)Oc2ccc(NC(=O)Nc3ccc(C(F)(F)F)cc3)cc2CC1=O | inactive
